From the supplement of paper PMC11732987, “Enantioselective OTUD7B fragment discovery through chemoproteomics screening and high-throughput optimisation” (Communications Chemistry, 2025)

What was measured:
Test in all cases: log2 ratio of Biotin-Ahx-Ub-VS probe labelling (compound/DMSO); higher = less target engagement, active = hit call of the paper (q ≤ 0.05, log2 ratio ≤ -1)
Conditions in all cases: treatment time: 3 h
[1] = compound: CCC1N(CCc2sccc12)C(=O)CCl
Outline: (§1)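 Compound at 50 or 200 µM, or DMSO, was applied for 3 h in triplicate to HEK293T lysate (495 µg per sample, Tris/CHAPS/IGEPAL buffer with protease inhibitors), after which Biotin-Ahx-Ub-VS was added at 0.5 µM final for 1 h. The labelled DUBs were pulled down with NeutrAvidin, digested with LysC and trypsin, and run by diaPASEF LC-MS/MS. Ratios are averaged base-two logs of compound over DMSO from median-normalised label-free quantities by unpaired t-test, counting only proteins with at least 2 unique peptides.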

[2] = compound: CN1c2ccccc2C(CS1(=O)=O)NC(=O)CCl
Outline: as §1

[3] = compound: Cl.ClCC(=O)N1CCc2ncncc2C1
Outline: as §1

[4] = compound: Cl.Cn1ncc2C(CCCc12)NC(=O)CCl
Outline: as §1

[5] = compound: ClCC(=O)NC1CCOc2ccccc12
Outline: as §1

[6] = compound: ClCC(=O)NC1CCCc2ccccc12
Outline: (§2)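 Spectronaut label-free, global-median-normalised protein quantities underlie these values, which are average ratios of compound to vehicle from an unpaired t-test. They are reported as log2 and include only proteins identified by two or more unique peptides. Samples of HEK293T lysate (495 µg) were treated in triplicate with a compound concentration series or vehicle for 3 h, then labelled with Biotin-Ahx-Ub-VS at 0.5 µM final for 1 h before NeutrAvidin enrichment, LysC and trypsin digestion, and diaPASEF LC-MS/MS.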

[7] = compound: ClCC(=O)N[C@@H]1CCCc2ccccc12
Outline: as §2

[8] = compound: ClCC(=O)N[C@H]1CCCc2ccccc12
Outline: as §2

[9] = compound: CCC1N(CCc2cc(OC)c(Cl)cc12)C(=O)CCl
Outline: as §1

[10] = compound: CCCC1N(CCc2cc(OC)c(OC)cc12)C(=O)CCl
Outline: as §1

Measured: log2 ratio of Biotin-Ahx-Ub-VS probe labelling

USP28 (UniProt Q96RU2)
UniProt Q96RU2, sequence (Q96RU2 whole entry): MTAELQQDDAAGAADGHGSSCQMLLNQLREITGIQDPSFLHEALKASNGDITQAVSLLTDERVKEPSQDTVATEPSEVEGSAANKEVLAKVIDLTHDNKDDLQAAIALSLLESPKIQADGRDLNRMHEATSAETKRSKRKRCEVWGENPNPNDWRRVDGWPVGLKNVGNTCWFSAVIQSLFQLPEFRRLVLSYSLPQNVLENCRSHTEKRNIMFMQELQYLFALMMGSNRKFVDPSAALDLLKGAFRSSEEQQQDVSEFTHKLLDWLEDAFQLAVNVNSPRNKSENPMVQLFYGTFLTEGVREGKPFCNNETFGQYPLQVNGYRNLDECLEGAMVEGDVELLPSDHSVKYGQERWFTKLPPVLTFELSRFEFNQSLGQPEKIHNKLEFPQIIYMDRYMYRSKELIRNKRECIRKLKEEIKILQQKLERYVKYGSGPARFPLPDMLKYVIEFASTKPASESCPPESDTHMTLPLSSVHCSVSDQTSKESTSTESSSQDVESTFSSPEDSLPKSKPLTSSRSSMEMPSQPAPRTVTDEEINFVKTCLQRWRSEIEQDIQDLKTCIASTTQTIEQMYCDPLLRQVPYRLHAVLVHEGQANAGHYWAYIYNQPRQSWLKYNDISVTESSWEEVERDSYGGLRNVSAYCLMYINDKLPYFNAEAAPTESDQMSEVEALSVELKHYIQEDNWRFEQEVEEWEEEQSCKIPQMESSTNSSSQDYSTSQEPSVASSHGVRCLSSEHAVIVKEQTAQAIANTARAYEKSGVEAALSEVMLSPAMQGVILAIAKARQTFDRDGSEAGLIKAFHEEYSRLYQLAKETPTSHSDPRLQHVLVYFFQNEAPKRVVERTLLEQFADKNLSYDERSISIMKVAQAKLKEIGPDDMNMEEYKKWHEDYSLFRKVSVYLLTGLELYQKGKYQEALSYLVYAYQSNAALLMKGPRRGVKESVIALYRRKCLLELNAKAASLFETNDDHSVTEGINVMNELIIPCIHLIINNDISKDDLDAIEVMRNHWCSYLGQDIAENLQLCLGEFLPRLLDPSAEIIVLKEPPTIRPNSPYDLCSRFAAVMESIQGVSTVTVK
inactive: [1]; compound concentration: 50uM -0.105 | [1]; compound concentration: 200uM -0.495 | [2]; compound concentration: 50uM -0.127 | [2]; compound concentration: 200uM -0.556 | [3]; compound concentration: 50uM -0.0823 | [3]; compound concentration: 200uM -0.643 | [4]; compound concentration: 50uM 0.00687 | [4]; compound concentration: 200uM -0.349 | [5]; compound concentration: 50uM 0.0277 | [5]; compound concentration: 200uM -0.467 | [6]; compound concentration: 0.78uM -0.115 | [6]; compound concentration: 1.56uM 0.0493 | [6]; compound concentration: 3.13uM -0.068 | [6]; compound concentration: 6.25uM -0.0775 | [6]; compound concentration: 12.5uM -0.136 | [6]; compound concentration: 25uM -0.188 | [6]; compound concentration: 50uM -0.185 | [6]; compound concentration: 100uM -0.427 | [6]; compound concentration: 200uM -0.751 | [7]; compound concentration: 0.78uM -0.289 | [7]; compound concentration: 1.56uM -0.168 | [7]; compound concentration: 3.13uM -0.114 | [7]; compound concentration: 6.25uM -0.181 | [7]; compound concentration: 12.5uM -0.122 | [7]; compound concentration: 25uM -0.154 | [7]; compound concentration: 50uM -0.239 | [7]; compound concentration: 100uM -0.221 | [7]; compound concentration: 200uM -0.426 | [8]; compound concentration: 0.78uM -0.0897 | [8]; compound concentration: 1.56uM -0.144 | [8]; compound concentration: 3.13uM -0.065 | [8]; compound concentration: 6.25uM 0.0299 | [8]; compound concentration: 12.5uM -0.143 | [8]; compound concentration: 25uM -0.24 | [8]; compound concentration: 50uM -0.318 | [8]; compound concentration: 100uM -0.618 | [8]; compound concentration: 200uM -0.996 | [9]; compound concentration: 50uM -0.146 | [9]; compound concentration: 200uM -0.945 | [10]; compound concentration: 50uM -0.218 | [10]; compound concentration: 200uM -0.719

USP46 (UniProt P62068)
UniProt P62068, sequence (P62068 whole entry): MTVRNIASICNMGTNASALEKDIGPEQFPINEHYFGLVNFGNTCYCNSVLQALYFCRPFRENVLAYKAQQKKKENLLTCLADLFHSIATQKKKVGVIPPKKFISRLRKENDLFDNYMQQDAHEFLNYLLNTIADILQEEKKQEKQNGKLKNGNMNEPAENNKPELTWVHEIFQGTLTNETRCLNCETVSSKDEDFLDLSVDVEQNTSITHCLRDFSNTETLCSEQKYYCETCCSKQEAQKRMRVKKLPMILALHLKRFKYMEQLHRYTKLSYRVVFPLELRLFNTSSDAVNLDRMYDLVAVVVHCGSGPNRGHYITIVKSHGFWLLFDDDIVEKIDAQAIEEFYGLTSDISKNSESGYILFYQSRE
active: [9]; compound concentration: 200uM -1.5
inactive: [1]; compound concentration: 50uM 0.00875 | [1]; compound concentration: 200uM -0.386 | [2]; compound concentration: 50uM -0.283 | [2]; compound concentration: 200uM -0.392 | [3]; compound concentration: 50uM -0.496 | [3]; compound concentration: 200uM -0.363 | [4]; compound concentration: 50uM 0.0697 | [4]; compound concentration: 200uM -0.0122 | [5]; compound concentration: 50uM -0.118 | [5]; compound concentration: 200uM -0.18 | [6]; compound concentration: 0.78uM -0.00158 | [6]; compound concentration: 1.56uM -0.0881 | [6]; compound concentration: 3.13uM -0.475 | [6]; compound concentration: 6.25uM -0.276 | [6]; compound concentration: 12.5uM -0.393 | [6]; compound concentration: 25uM -0.421 | [6]; compound concentration: 50uM -0.311 | [6]; compound concentration: 100uM 0.116 | [6]; compound concentration: 200uM -0.326 | [7]; compound concentration: 0.78uM -0.158 | [7]; compound concentration: 1.56uM -0.00787 | [7]; compound concentration: 3.13uM 0.116 | [7]; compound concentration: 6.25uM 0.0618 | [7]; compound concentration: 12.5uM 0.00378 | [7]; compound concentration: 25uM -0.153 | [7]; compound concentration: 50uM -0.14 | [7]; compound concentration: 100uM -0.166 | [7]; compound concentration: 200uM -0.243 | [8]; compound concentration: 0.78uM 0.11 | [8]; compound concentration: 1.56uM -0.348 | [8]; compound concentration: 3.13uM -0.0607 | [8]; compound concentration: 6.25uM -0.153 | [8]; compound concentration: 12.5uM 0.0225 | [8]; compound concentration: 25uM -0.138 | [8]; compound concentration: 50uM 0.0154 | [8]; compound concentration: 100uM -0.107 | [8]; compound concentration: 200uM -0.288 | [9]; compound concentration: 50uM -0.0362 | [10]; compound concentration: 50uM -0.446 | [10]; compound concentration: 200uM -0.735
